Bioassay records (PubChem BioAssay)
PK Bst: modulators of Bacillus stearothermophilus pyruvate kinase; purified pyruvate kinase, luminescence ATP production; ribose 5-phosphate activator present at AC10; Potency, µM; 51,000 compounds, 1.2% hits; AID 361; in the data active = potency below about 11 µM; inconclusive = mostly about 12 µM to 25 µM;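 the screen sought inhibitors and activators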;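 note: scaled between full activation by ribose 5 phosphate and full inhibition by luteolin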
HADH2 inh: inhibitors of human HADH2 dehydrogenase | Q99714 | recombinant HADH2, NADH fluorescence, beta-hydroxybutyryl-CoA | Potency, µM (series often up to 57.1 µM), without a hit: at the highest dose activity change, negative = inhibition, usual class: inhibitors | 73,000 compounds, 3.4% hits; note: nearly all actives have a fitted effect of over 60% in size
Target sequence (Q99714 whole entry, looked up, one chain of several): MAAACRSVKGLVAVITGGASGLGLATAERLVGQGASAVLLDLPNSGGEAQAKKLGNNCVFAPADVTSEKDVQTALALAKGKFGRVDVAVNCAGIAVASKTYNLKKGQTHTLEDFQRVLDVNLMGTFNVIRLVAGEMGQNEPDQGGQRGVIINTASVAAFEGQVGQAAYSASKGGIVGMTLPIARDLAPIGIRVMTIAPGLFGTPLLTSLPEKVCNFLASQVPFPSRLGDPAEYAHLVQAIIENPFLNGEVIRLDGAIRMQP
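NADH fluorescence (ex 360/em 450 nm) read every 30 s for 4 min; activity taken as last-minus-first time point difference. Enzyme 20 nM, NAD+ 1 mM, beta-hydroxybutyryl-CoA 90 uM, pH 9.0 Tris buffer.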
HSD17B inhib: inhibitors of human HSD17B10 dehydrogenase; recombinant HSD17B10, NADH fluorescence kinetic; Potency, µM (titrated, usually from 57.1 µM), inactives show at the highest dose activity change, negative = inhibition, hits mostly inhibitors; 75,000 compounds, 7.6% hits; AID 893;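 note: the protocol describes HADH2 (HSD17B10) and not the HSD17B4 of the title; nearly all actives have a fitted effect of over 70% in size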
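His-tagged E. coli-expressed HADH2 at 20 nM in 100 mM Tris-HCl pH 9.0 with 0.01 % Tween-20, preincubated 15 min with compound at room temperature. Reaction with 1 mM NAD+ and 90 uM beta-hydroxybutyryl coenzyme A; NADH fluorescence (360/450 nm) read kinetically over 4 min, last minus first point.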
ALOX15 inhib: blocks human 15-lipoxygenase activity; 74,000 compounds, 1.4% hits; P16050; purified 15hLO-1, xylenol orange hydroperoxide absorbance; Potency, µM (series often up to 57.1 µM), inactives show at the highest dose activity change, negative = inhibition, hits mostly inhibitors; note: nearly all actives have a fitted effect of over 55% in size
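Readout: Fe(III)-xylenol orange absorbance, 573-to-405 nm ratio as reaction progress. Enzyme 40 nM purified human 15hLO-1, substrate 50 uM arachidonic acid, 6 min RT after 15 min compound preincubation; Hepes pH 7.5 buffer with Triton X-100.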
FLuc inh: firefly luciferase inhibition. AID 411. 72,000 compounds, 2.2% hits. Potency, µM (series often up to 57.1 µM), for the others: at the top dose activity change, negative = inhibition, most hits filed as inhibitors. P08659. purified firefly luciferase, luminescence, 8 min; note: nearly all actives have a fitted effect of over 40% in size
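Firefly luciferase (PKLight detection mix) with 10 uM ATP in pH 7.2 imidazole buffer (KCl, MgCl2, Tween 20, BSA). Compounds tested across a concentration series (qHTS). Luminescence read after 8 min at ambient temperature.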
ERK AVP block: vasopressin-driven ERK pathway inhibition. HEK293-V1b, vasopressin-stimulated pERK AlphaScreen. Potency, µM (top dose mostly 57.5 µM), without a hit: top-dose activity, negative = inhibition, actives largely listed as inhibitors. 72,000 compounds, 0.99% hits. AID 995; note: nearly all actives have a fitted effect of over 55% in size
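HEK293 cells stably expressing V1b receptor, preincubated 30 min at 37 °C with compound, then stimulated 5 min with 25 nM vasopressin. Phospho-ERK by AlphaScreen SureFire after 5 h RT; normalized to DMSO and vasopressin; AC50 by Hill fit.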
* hit, by the source's call; i = inactive; ? = inconclusive; nt = no result shown; [ ] = another dose, or the depositor's remark. The list is not random: actives were taken first. Their share in the collection is about 11%. Unless noted, calls come from the whole dose curve; as a rule, active = well fitted curve in the direction sought with a large enough effect; inconclusive = small, poorly fitted or top-dose-only effect, or another doubt; inactive = no such curve, though single readings can be large; an effect the other way counts as inactive or inconclusive. Unless noted, % is set by controls: 0 for no effect and ±100 for the full control effect; potency is the fitted concentration of half-maximal effect.

SMILES	PK Bst	HADH2 inh	HSD17B inhib	ALOX15 inhib	FLuc inh	ERK AVP block
CCCN=Cc1sc2ccc(OCC)cc2c1O	nt	25.1µM*	-16.6%	-25.2%	15.8µM*	-25.0%
Nc1nc(N)nc(CCCCc2nc(N)nc(N)n2)n1	nt	-2.3%[11.4 µM]	nt	nt	4.0%[11.4 µM]	nt
O=C(O)[C@@H](c1ccccc1)N1Cc2ccccc2C1=O	nt	-27.0%	?	7.94µM*	2.2%	nt
COc1cc(-c2nn3c(Cc4ccccc4)nnc3s2)cc(OC)c1OC	>57	10µM*	31.6µM*	-26.6%	1.3%	-28.5%
CC(C)(C)n1ncc2c(=O)n(CC(=O)NCc3ccccc3Cl)cnc21	nt	4.4%	2.6%	0.6%	25.1µM*	?
O=C(NC1CCCC1)c1cnn2c(C(F)(F)F)cc(-c3ccco3)nc12	>57	-11.6%	?	?	0.3%	?
O=C(O)[C@H](Cc1cc(I)c(O)c(I)c1)C1CCCCC1	nt	-15.9%[11.4 µM]	-8.7%[11.4 µM]	0.7%[11.4 µM]	1.1%[11.4 µM]	-18.9%[11.5 µM]
CCOC(=O)c1cc2c(=O)n3cc(C)ccc3nc2n(Cc2cccnc2)c1=N	nt	18.1%	?	1.9%	-0.1%	-27.9%
CC(=O)O[C@@H]1C[C@]2(C)[C@H](C[C@@H](O)[C@H]3[C@@]4(C)CC[C@@H](O)[C@@H](C)[C@@H]4CC[C@@]32C)/C1=C(\CCC=C(C)C)C(=O)O	nt	2.4%	3.1%	1.1%	1.9%	15.7%
COc1c(O)c(O)cc2c1oc1c3cc(C)ccc3oc(=O)c21	nt	nt	10µM*	nt	nt	-12.4%
CC(C)CO/N=C1/C[C@@H](O)[C@@H](O)[C@@H]2[C@@H]3C(=O)N(Cc4ccc5c(c4)OCO5)C(=O)[C@H]3CC[C@@H]12	nt	-7.1%[11.4 µM]	1.3%[11.4 µM]	4.8%[11.4 µM]	-2.2%[11.4 µM]	23.9%[11.5 µM]
CSc1cccc(NC(=O)c2ccco2)c1	nt	-11.6%	3.7%	-0.4%	-14.0%	-19.6%
CCCn1c(=O)c(Cc2ccccc2)c(O)c2ccccc21	>57	?	31.6µM*	0.6%	0.3%	-4.1%
CCCNC(=O)c1cc(-c2ccc(OC)cc2)on1	>57	6.5%	6.9%	-2.5%	7.94µM*	5.6%
Cc1ccc(-c2ccc(CCC(=O)O)n2NC(=O)c2cccs2)cc1	>57	-0.9%	1.9%	-18.4%	-2.3%	-6.1%
Cc1ccc2nc3c(cc(C(N)=S)c(=N)n3CCCOC(C)C)c(=O)n2c1	>57	7.8%	25.1µM*	?	-6.3%	-11.2%
Cc1nc2ccc(NC(=O)Nc3ccnc4cccnc34)cc2o1	nt	-5.0%	-0.5%	-10.1%[25.6 µM]	0.1%	?
COC(=O)C/C=C/C(C)C(OCc1cccc(-c2ccccc2)c1)C1CCCCC1 (stereo not given)	nt	?	-1.2%[11.4 µM]	-8.0%[11.4 µM]	nt	4.6%[11.5 µM]
N#CC1=C(N)Oc2n[nH]c(-c3cccs3)c2C1c1cccs1 (stereo not given)	>57	?	12.6µM*	?	-1.3%	?
CCCCN(Cc1cc2cc(OC)ccc2[nH]c1=O)C(=O)c1ccccn1	>57	?	31.6µM*	-3.9%	0.3%	-14.1%
O=C(c1cc(C(F)(F)F)cc(C(F)(F)F)c1)N1CCC[C@@]2(CCN(c3ccncc3)C2)C1	nt	1.3%	-4.5%	-1.7%	0.4%[11.4 µM]	18.8%
O=C(O)CCc1ccc(-c2cccs2)n1CC1CCCO1 (stereo not given)	>57	-21.7%	25.1µM*	-23.4%	5.6%	-25.3%
C=CC(=O)OCCOCCOC(=O)C=C	nt	?	-1.2%	-2.5%	nt	9.3%
CC(=O)CC(=O)Nc1ccccc1	nt	5.6%	6.9%	1.7%	nt	4.4%
COC(=O)c1cc(OC)c(OC)cc1NC(=O)c1ccccc1	nt	5.01µM*	?	3.9%[11.4 µM]	0.9%	?
SMILES	PK Bst	HADH2 inh	HSD17B inhib	ALOX15 inhib	FLuc inh	ERK AVP block
CCc1nc2c(sc3nc4c(cc32)COC(C)(C)C4)c(=O)n1Cc1ccco1	>57	?	31.6µM*	-26.5%	-18.9%	?
N=C1[C@@H](O)[C@]2(I)c3ccccc3N3C(=N)[C@H](O)[C@@H]4c5ccccc5N1[C@@H]4[C@@H]32	nt	?	3.16µM*	?	-7.1%[11.4 µM]	14.1%[11.5 µM]
c1ccc(CCc2cccnc2)nc1	nt	7.7%[11.4 µM]	7.0%[11.4 µM]	7.5%[11.4 µM]	-4.1%[11.4 µM]	2.9%[11.5 µM]
O=C(Nc1ccccc1Cl)N1CCN(c2ccc3nnc(-c4ccc(F)cc4)n3n2)CC1	nt	1.3%	?	-13.4%	nt	nt
CCNc1nc(C)nc2c1oc1ccccc12	>57	3.7%	-6.3%	6.1%	0.7%	6.3%
COc1cc(/C=C/C(=O)O)ccc1O	nt	nt	-28.5%	2.8%	nt	19.6%
Fc1ccc(-c2nnc(Cc3nnc(-c4ccc(F)cc4)o3)o2)cc1	>57	7.6%	1.3%	2.0%	-4.9%	0.6%
CN1CCN(CCNC(=O)c2cc3c(=O)n(C)c4ccccc4c3n2C)CC1	nt	-7.3%	?	-10.7%	-1.1%	-27.1%
CCCCC#Cc1nc(NC)c2ncn([C@@H]3O[C@@H](CO)[C@H](O)[C@H]3O)c2n1	nt	6.3%	-5.8%	-0.1%[25.6 µM]	-5.1%	?
CCCn1c(NC(=O)c2ccc(C)cc2)nc2ccccc21	>57	15.8µM*	86.2%	8.8%	-1.0%	1.4%
COc1ccc(C(=O)N2CCC3(CCN(C(=O)Nc4cccc(F)c4)CC3)CC2)cc1	nt	6.2%	3.3%	7.9%	1.2%[11.4 µM]	-15.4%
N[C@@]1(C(=O)O)CCC[C@@H]1C(=O)O	nt	4.4%[11.4 µM]	13.6%[11.4 µM]	6.5%[11.4 µM]	1.7%[11.4 µM]	-8.2%[11.5 µM]
O=C(/C=N/O)NCCCCNC(=O)/C=N/O	nt	-10.9%[11.4 µM]	7.6%[11.4 µM]	-5.6%[11.4 µM]	nt	14.0%[11.5 µM]
N#CCCn1c(=O)c(-c2ccc(F)cc2)nc2cnc(OCc3ccccc3)nc21	nt	-2.5%	20µM*	14.2%	1.3%[11.4 µM]	?
